Many of the other results were omitted from the sample, so hits are more common in it than they were.
Shiga inhibitor – blocks Shiga toxin action in Vero cells | Vero cells, Shiga toxin protein synthesis inhibition reporter | actives 9.2% (n = 290,000) | inhibition, % at 38.7 µM; in the data active = inhibition mostly above about 28%, no sharp cut-off; inactive = mostly below about 43%; note: 0% is about no effect
Marburg entry inh – blocks Marburg virus binding to or entry into cells; Marburg virus pseudotyped entry inhibition, cell reporter; Potency, µM (series often up to 37.8 µM), for inactives: at the highest dose activity change, negative = inhibition, usual class: inhibitors; actives 1.8% (n = 300,000); AID 540276; calls by dose curve; tested in HEK293 cells; note: potency is the fitted concentration of half-maximal effect; % is set by controls: 0 for no effect and ±100 for the full control effect
LASV entry inh – inhibitors of Lassa virus binding or cell entry | Lassa virus pseudotype entry inhibition, cell reporter | Potency, µM (doses to about 37.9 µM), without a hit: top-dose activity change, negative = inhibition, hits mostly inhibitors | actives 1.2% (n = 300,000); calls by dose curve; tested in HEK293 cells; note: potency is the fitted concentration of half-maximal effect; % is set by controls: 0 for no effect and ±100 for the full control effect; nearly all actives have a fitted effect of over 50% in size
Cycloheximide cs – counter-screen hit for Shiga toxin inhibitors, cycloheximide. actives 12% (n = 300,000). max response, %. AID 2314. cell reporter, cycloheximide protein synthesis inhibition counterscreen; in the data active = max response mostly above about 13%, no sharp cut-off; inactive = mostly below about 14%; note: read at 38.3 µM for the half of the compounds with a filed dose; 0% is about no effect
AMA1 RON2 block – disrupts binding of P. falciparum AMA1 to RON2. AID 720542. AlphaScreen AMA1-biotinylated RON2 peptide binding. Potency, µM (series often up to 58.2 µM), without a hit: at the highest dose activity change, negative = inhibition, most hits filed as inhibitors. actives 0.2% (n = 360,000); active = well fitted inhibition curve with a large enough effect; inconclusive = small, poorly fitted or top-dose-only effect; inactive = no such curve, though single readings can be large or run the other way;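 note: potency is the fitted concentration of half-maximal effect; 0% = vehicle wells and -100% = peptide control; nearly all actives have a fitted effect of over 45% in size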
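AMA1 (3D7) with his tag at 25 nM final met compounds first, then biotinylated RON2 peptide at 25 nM; detection used donor plus acceptor beads, 10 µg/mL apiece, read by AlphaScreen after 30 min at room temperature.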
Starred values were filed as active, the others as inactive; [ ] = dose if it differs, or a comment.

Results for CC(C)(C)c1ccc(OCc2nnc(-c3ccccc3)o2)cc1 ?
Marburg entry inh: inconclusive; LASV entry inh: 20%[46.1 µM]

Results for Cc1cc(Oc2ccccc2)nc(N)n1 ?
Shiga inhibitor: 14; Marburg entry inh: 15%; LASV entry inh: -19%; Cycloheximide cs: -1; AMA1 RON2 block: -5%

Results for CCOc1ccc(CN2C(=O)c3ccccc3Sc3ccc(C(=O)NCc4ccc5c(c4)OCO5)cc32)cc1 ?
Shiga inhibitor: 1; Marburg entry inh: inconclusive; LASV entry inh: -8%[46.1 µM]; Cycloheximide cs: 4

How did COC(=O)[C@]12CCCCC=C1N(CCC1=CCCCC1)C(=O)[C@H](CC(=O)NCCCCc1ccccc1)C2 do in these assays?
AMA1 RON2 block: -5%

How did Oc1c(Br)cc(C2N=C(c3ccccc3)NO2)cc1Br (stereo not given) do in these assays?
Shiga inhibitor: 103*; Marburg entry inh: 3%; LASV entry inh: -3%; Cycloheximide cs: 26*; AMA1 RON2 block: 0%

What do the screens show for `O=C(O)c1cc2c(N3CCC(Cc4ccccc4)CC3)ncnc2s1`?
Shiga inhibitor: 13; Marburg entry inh: 17%[46.1 µM]; LASV entry inh: -10%; Cycloheximide cs: -5; AMA1 RON2 block: -8%

How did CC(=O)Oc1c(C)cc(Cl)cc1C(=O)Nc1ccc([N+](=O)[O-])cc1Cl do in these assays?
Shiga inhibitor: 128*; Marburg entry inh: 1.5µM*; LASV entry inh: 3.7µM*; Cycloheximide cs: 74*; AMA1 RON2 block: -2%

What do the screens show for `COc1cccc([C@H]2/C(=C(\O)c3ccc(C)cc3)C(=O)C(=O)N2Cc2ccco2)c1`?
Marburg entry inh: 21%[46.1 µM]

What do the screens show for `Cc1occc1C(=O)N(C)CC1CCCN(CCc2ccc(Cl)cc2)C1` (stereo not given)?
AMA1 RON2 block: -3%

What do the screens show for `CC(=O)Nc1cccc(NC(=O)c2cc(C)on2)c1`?
Shiga inhibitor: 53*; Marburg entry inh: 18%; LASV entry inh: 15%; Cycloheximide cs: 21*; AMA1 RON2 block: 6%

Results for CCCCOc1ccc(C(=O)NCCCC(=O)N2CCCCC2)cc1 ?
Shiga inhibitor: 13; Marburg entry inh: 6%; LASV entry inh: inconclusive; Cycloheximide cs: -2; AMA1 RON2 block: 22%

Results for CC1(C(=O)Nc2ccc3c(c2)OCCO3)CCC(=O)N1C1CC1 (stereo not given) ?
AMA1 RON2 block: 5%

How did N#Cc1cccc(C(c2nnnn2CCc2ccccc2)N2CCN(C3CCCCC3)CC2)c1 (stereo not given) do in these assays?
Shiga inhibitor: -10; Marburg entry inh: inconclusive; LASV entry inh: -10%; Cycloheximide cs: -6; AMA1 RON2 block: 0%

Results for COCCN1CN(S(=O)(=O)c2cccc(Cl)c2)c2nc3ccccc3nc21 ?
Shiga inhibitor: 2; Cycloheximide cs: -4; AMA1 RON2 block: -10%

How did COc1ccccc1NC(=O)N1CCCC(CNC(=O)c2ccccc2Cl)C1 (stereo not given) do in these assays?
Shiga inhibitor: 27; Marburg entry inh: 16%[46.1 µM]; LASV entry inh: 6%[46.1 µM]; Cycloheximide cs: 0; AMA1 RON2 block: 1%

How did O=C(CN(c1cccc(C(F)(F)F)c1)S(=O)(=O)c1ccc(Cl)c([N+](=O)[O-])c1)NCc1ccccc1 do in these assays?
Shiga inhibitor: 17; Marburg entry inh: 23µM*; LASV entry inh: inconclusive; Cycloheximide cs: -3; AMA1 RON2 block: 0%

How did CC(C)(C)NC(=O)NC(=O)COc1ccc(Br)cc1Br do in these assays?
Shiga inhibitor: 136*; Marburg entry inh: inconclusive; LASV entry inh: 5.8µM*; Cycloheximide cs: 90*; AMA1 RON2 block: 2%

How did COc1ccc(COC(=O)N/N=C(\C)CC(=O)Nc2c(C)cc(C)cc2C)cc1 do in these assays?
Shiga inhibitor: 9; Marburg entry inh: 12%[46.1 µM]; LASV entry inh: 7.3µM*; Cycloheximide cs: -2; AMA1 RON2 block: 0%

Results for CSc1nnc(C(C)(C)C)c(=O)n1/N=C/c1ccc(Cl)cc1 ?
Shiga inhibitor: -1; Marburg entry inh: -2%[14.2 µM]; LASV entry inh: 17%; Cycloheximide cs: -3; AMA1 RON2 block: -22%

How did CC(C)(C)c1ccc(-c2nnc(N)o2)cc1 do in these assays?
Shiga inhibitor: 67*; Marburg entry inh: 12%[46.1 µM]; LASV entry inh: -9%; Cycloheximide cs: 37*; AMA1 RON2 block: 3%

How did COc1ccc2oc(C(=O)NCCc3ccccc3)c(C)c2c1 do in these assays?
Marburg entry inh: inconclusive; LASV entry inh: 0.89µM*; AMA1 RON2 block: -12%

What do the screens show for `O=C(NCCNC(=O)c1cnccn1)c1ccc(Cl)cc1`?
Shiga inhibitor: -7; Marburg entry inh: -11%[46.1 µM]; LASV entry inh: 26%[46.1 µM]; Cycloheximide cs: -9; AMA1 RON2 block: 5%

Results for CNC(=O)c1ccccc1NC(=O)c1cccc(S(=O)(=O)N2CCC(C)CC2)c1 ?
Shiga inhibitor: -22; Marburg entry inh: inconclusive; LASV entry inh: 22µM*; Cycloheximide cs: 9; AMA1 RON2 block: -13%

How did Cc1ccsc1/C=N/NC(=O)c1ccc2nc[nH]c2c1 do in these assays?
Shiga inhibitor: 32*; Marburg entry inh: 8%; LASV entry inh: 3%; Cycloheximide cs: 21*; AMA1 RON2 block: 15%

Results for COc1ccccc1C(=O)NCCC(=O)N1CCN(c2cccc(C(F)(F)F)c2)CC1 ?
Marburg entry inh: 9%; LASV entry inh: 0%; AMA1 RON2 block: 1%

Results for c1ccc2c(C3=NNC(=NC4CCCCC4)SC3)c[nH]c2c1 ?
Shiga inhibitor: 26; Marburg entry inh: 0%; LASV entry inh: 2%; Cycloheximide cs: 36*; AMA1 RON2 block: 49%

Results for COC(=O)C1CCN(C(=O)Cc2ccc(Br)cc2)CC1 ?
Shiga inhibitor: 66*; Marburg entry inh: 20%; LASV entry inh: inconclusive; Cycloheximide cs: 28*; AMA1 RON2 block: 9%

Results for CCc1ccc(-c2nc(SCC(=O)N3CCOCC3)n[nH]2)cc1 ?
Shiga inhibitor: 29*; Marburg entry inh: -14%[46.1 µM]; LASV entry inh: 8%; Cycloheximide cs: 11*; AMA1 RON2 block: 5%

Results for Cc1ccccc1N1CCN(CCC(=O)Nc2ccc(F)cc2)CC1 ?
Cycloheximide cs: 2; AMA1 RON2 block: 3%

Results for Clc1ccc2nc(-c3ccccn3)c(Nc3ccc4c(c3)OCO4)n2c1 ?
Shiga inhibitor: 11; Marburg entry inh: 1%; LASV entry inh: inconclusive; Cycloheximide cs: -2; AMA1 RON2 block: -9%

What do the screens show for `Cc1ccccc1-c1nnc2s/c(=C\c3ccc(N(C)C)cc3)c(=O)n12`?
Shiga inhibitor: 38; Cycloheximide cs: -4

Results for O=C(/C=C/c1ccc(F)cc1)NC(=S)N1CCN(c2ccccn2)CC1 ?
Shiga inhibitor: 98*; Marburg entry inh: inconclusive; LASV entry inh: 10%[46.1 µM]; Cycloheximide cs: 43*; AMA1 RON2 block: 81%

Results for CCOc1ccc2nc(N3CCC(C(=O)N4CCC5(CC4)OCCO5)CC3)sc2c1 ?
Shiga inhibitor: 119; Marburg entry inh: inconclusive; LASV entry inh: -2%; Cycloheximide cs: 41*; AMA1 RON2 block: 4%

What do the screens show for `COc1ccc(CC(=O)N2CCc3ccccc3C2)cc1`?
Shiga inhibitor: 24*; Cycloheximide cs: 22*; AMA1 RON2 block: 14%

How did COc1ccc(-n2cc(CNCc3cccnc3)c(-c3cccc(F)c3)n2)cc1 do in these assays?
Shiga inhibitor: 51; Marburg entry inh: inconclusive; LASV entry inh: 10%; Cycloheximide cs: 16; AMA1 RON2 block: -20%
